Test results published in PubChem BioAssay AID1159580 (chemical genetic matrix, 2015).
Out of some 5,500 compounds screened, about 2,000 (36%) were called active. Inconclusive results (about 18%) are left out. This is one part of the list. Unmarked numbers belong to inactive results. Cut-off read from the data, not from the text of the source: active = normalized growth mostly below about 0.91 (no sharp cut-off); inconclusive = no clear call, values can overlap the other calls; inactive = mostly above about 0.92.

Assay: chemical genetic growth profiling, strain panel (AID 1159580);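 note: tested at 20 µM; growth read once vehicle control cultures reached saturation at 30 °C; 1 = growth at the plate median or of vehicle wells; lower values mean less growth of the strain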
Details: S. cerevisiae deletion strains, growth OD

O=C(NCCc1ccncc1)c1ccc(Cl)c(Cl)c1
normalized growth (locus YAR019C, strain CDC15, stronger effect = lower value): 0.985 | normalized growth (locus YBL105C, strain PKC1, stronger effect = lower value): 0.987 | normalized growth (locus YBR135W, strain CKS1, stronger effect = lower value): 0.988 | normalized growth (locus YBR136W, strain MEC1, stronger effect = lower value): 0.987 | normalized growth (locus YBR160W, strain CDC28, stronger effect = lower value): 0.991 | normalized growth (locus YDL017W, strain CDC7, stronger effect = lower value): 0.991 | normalized growth (locus YDL028C, strain MPS1, stronger effect = lower value): 0.985 | normalized growth (locus YDL101C, strain DUN1, stronger effect = lower value): 0.98 | normalized growth (locus YDL108W, strain KIN28, stronger effect = lower value): 0.981 | normalized growth (locus YDL132W, strain cdc53, stronger effect = lower value): 0.998 | normalized growth (locus YDL214C, strain PRR2, stronger effect = lower value): 0.945 | normalized growth (locus YDR052C, strain DBF4, stronger effect = lower value): 0.988 | normalized growth (locus YDR054C, strain cdc34, stronger effect = lower value): 0.984 | normalized growth (locus YDR226W, strain ADK1, stronger effect = lower value): 0.985 | normalized growth (locus YDR477W, strain SNF1, stronger effect = lower value): 1.01 | normalized growth (locus YER123W, strain YCK3, stronger effect = lower value): 0.877 | normalized growth (locus YER133W, strain GLC7, stronger effect = lower value): 0.969 | normalized growth (locus YFL009W, strain cdc4, stronger effect = lower value): 0.982 | normalized growth (locus YFL029C, strain CAK1, stronger effect = lower value): 0.98 | normalized growth (locus YFR003C, strain YPI1, stronger effect = lower value): 0.984 | normalized growth (locus YFR019W, strain FAB1, stronger effect = lower value): 0.927 | normalized growth (locus YFR028C, strain CDC14, stronger effect = lower value): 0.994 | normalized growth (locus YGR040W, strain KSS1, stronger effect = lower value): 0.992 | normalized growth (locus YGR052W, strain FMP48, stronger effect = lower value): 0.985 | normalized growth (locus YGR092W, strain DBF2, stronger effect = lower value): 1 | normalized growth (locus YHR030C, strain SLT2, stronger effect = lower value): 0.911 | normalized growth (locus YHR079C, strain IRE1, stronger effect = lower value): 0.938 | normalized growth (locus YHR082C, strain KSP1, stronger effect = lower value): 1.1 | normalized growth (locus YHR205W, strain SCH9, stronger effect = lower value): 0.99 | normalized growth (locus YIL147C, strain SLN1, stronger effect = lower value): 0.986 | normalized growth (locus YJL095W, strain BCK1, stronger effect = lower value): 0.925 | normalized growth (locus YJL128C, strain PBS2, stronger effect = lower value): 0.94 | normalized growth (locus YJL157C, strain FAR1, stronger effect = lower value): 0.96 | normalized growth (locus YJR016C, strain ILV3, stronger effect = lower value): 0.995 | normalized growth (locus YJR066W, strain TOR1 (second series), stronger effect = lower value): 1.03 | normalized growth (locus YJR066W, strain TOR1, stronger effect = lower value): 1.04 | normalized growth (locus YKL048C, strain ELM1, stronger effect = lower value): 0.992 | normalized growth (locus YKL067W, strain YNK1, stronger effect = lower value): 0.947 | normalized growth (locus YKL101W, strain HSL1, stronger effect = lower value): 0.941 | normalized growth (locus YKL193C, strain SDS22, stronger effect = lower value): 0.992 | normalized growth (locus YKL203C, strain TOR2, stronger effect = lower value): 1.01 | normalized growth (locus YLR113W, strain HOG1, stronger effect = lower value): 0.756 (active) | normalized growth (locus YLR133W, strain CKI1, stronger effect = lower value): 0.977 | normalized growth (locus YLR403W, strain SFP1, stronger effect = lower value): 0.972 | normalized growth (locus YML070W, strain DAK1, stronger effect = lower value): 0.941 | normalized growth (locus YMR001C, strain CDC5, stronger effect = lower value): 0.989 | normalized growth (locus YMR205C, strain PFK2 (second series), stronger effect = lower value): 0.978 | normalized growth (locus YMR277W, strain FCP1, stronger effect = lower value): 0.989 | normalized growth (locus YNL006W, strain LST8, stronger effect = lower value): 0.976 | normalized growth (locus YNL020C, strain ARK1, stronger effect = lower value): 0.964 | normalized growth (locus YNL161W, strain CBK1, stronger effect = lower value): 0.991 | normalized growth (locus YNL183C, strain NPR1, stronger effect = lower value): 1.01 | normalized growth (locus YNL207W, strain RIO2, stronger effect = lower value): 0.991 | normalized growth (locus YNL222W, strain SSU72, stronger effect = lower value): 0.992 | normalized growth (locus YNL307C, strain MCK1 (second series), stronger effect = lower value): 0.961 | normalized growth (locus YOL078W, strain AVO1, stronger effect = lower value): 0.997 | normalized growth (locus YOL136C, strain PFK27, stronger effect = lower value): 0.945 | normalized growth (locus YOR061W, strain CKA2, stronger effect = lower value): 0.924 | normalized growth (locus YOR119C, strain RIO1, stronger effect = lower value): 1.03 | normalized growth (locus YOR231W, strain MKK1, stronger effect = lower value): 0.916 | normalized growth (locus YOR329C, strain SCD5, stronger effect = lower value): 0.991 | normalized growth (locus YPL031C, strain PHO85, stronger effect = lower value): 0.976 | normalized growth (locus YPL153C, strain RAD53, stronger effect = lower value): 0.993 | normalized growth (locus YPL204W, strain HRR25, stronger effect = lower value): 0.972 | normalized growth (locus YPL209C, strain IPL1, stronger effect = lower value): 0.987 | normalized growth (locus YPL256C, strain CLN2, stronger effect = lower value): 0.868 | normalized growth (locus YPR025C, strain CCL1, stronger effect = lower value): 0.992 | normalized growth (locus YPR106W, strain ISR1, stronger effect = lower value): 0.983 | normalized growth (locus YPR111W, strain DBF20, stronger effect = lower value): 0.961 | normalized growth (strain NNK1, stronger effect = lower value): 0.982 | normalized growth (strain TSCII, stronger effect = lower value): 0.983
